Data as given in ChEMBL document CHEMBL3433997, “St. Jude Leishmania screening dataset” (2016).

What was measured:
Type in all cases: functional
[1] = biological target: Solute carrier family 2, facilitated glucose transporter member 1 (Homo sapiens) (UniProt P11166); assay: ST_JUDE_LEISH: Cytotoxicity at 2uM final concentration against transgenic Leishmania Mexicana promastigotes LmGLUT1 that are glucose transport deficient and complemented with the human glucose transporter GLUT1. Activity is measured by DNA content using SYBR green in vitro
Solute carrier family 2, facilitated glucose transporter member 1 (Homo sapiens), sequence (P11166 whole entry): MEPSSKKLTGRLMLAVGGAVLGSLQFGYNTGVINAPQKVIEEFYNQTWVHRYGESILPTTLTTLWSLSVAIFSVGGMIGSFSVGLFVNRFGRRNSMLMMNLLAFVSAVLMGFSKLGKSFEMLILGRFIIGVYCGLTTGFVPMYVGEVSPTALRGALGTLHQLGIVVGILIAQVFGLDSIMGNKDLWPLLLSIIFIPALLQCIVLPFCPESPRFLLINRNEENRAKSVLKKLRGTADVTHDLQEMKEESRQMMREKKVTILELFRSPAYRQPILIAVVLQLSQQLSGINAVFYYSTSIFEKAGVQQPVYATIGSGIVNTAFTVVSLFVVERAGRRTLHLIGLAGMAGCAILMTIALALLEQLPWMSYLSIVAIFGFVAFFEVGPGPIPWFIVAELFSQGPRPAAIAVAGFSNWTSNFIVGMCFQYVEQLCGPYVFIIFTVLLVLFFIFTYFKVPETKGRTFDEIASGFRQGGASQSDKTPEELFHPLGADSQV

[2] = biological target: Hexose transporter 1 (Plasmodium falciparum) (UniProt O97467); assay: ST_JUDE_LEISH: Cytotoxicity at 2uM final concentration against transgenic Leishmania Mexicana promastigotes LmPfHT that are glucose transport deficient and complemented with the Plasmodium falciparum hexose transporter. Activity is measured by DNA content using SYBR green in vitro
[3] = biological target: Glucose transporter (Leishmania mexicana) (UniProt O61059); assay: ST_JUDE_LEISH: Cytotoxicity at 2uM final concentration against transgenic Leishmania Mexicana promastigotes LmGT2 that are glucose transport deficient and complemented with the L. Mexicana glucose transporter 2. Activity is measured by DNA content using SYBR green in vitro

With `Cc1sc(N2CCCCC2)nc1C(=O)Nc1ccc(F)cc1C(F)(F)F` the inhibition [1] was 3.13%, the inhibition [2] was -1.54% and the inhibition [3] was 0.73%.
With `COc1ccc(-c2cccc(CNCc3ccc(F)cc3)c2)cc1S(=O)(=O)NCCN1CCCC1` the inhibition [1] was 7.5%, the inhibition [2] was 8.55% and the inhibition [3] was 6.87%.
Work on `CCOc1ncccc1CN1CCC(N2CCc3cc(NC(=O)c4cc(C)on4)ccc32)C1` (centres undefined) yielded an inhibition [1] of -0.44%, an inhibition [2] of 0.36% and an inhibition [3] of -0.18%.
`CCCCCCNc1c2ccccc2nc2ccccc12` showed an inhibition [1] of 4.99%, an inhibition [2] of 9.27% and an inhibition [3] of 3.25%.
Molecule `Oc1ccc(-c2ccccc2)cc1CN1CCCCCC1` has an inhibition [1] of 1.18%, an inhibition [2] of 2.49% and an inhibition [3] of 1%.
`Clc1ccc(Nc2nc(-c3ccccn3)cs2)nc1` was tested, and the inhibition [1] was 67.7%, the inhibition [2] was 27.3% and the inhibition [3] was 22.7%.
With `COc1ccc(-c2cccc(NC(=O)c3cccc(Cl)c3)c2)cc1CN(C)CCN(C)C` the inhibition [1] was 1.29%, the inhibition [2] was 0.75% and the inhibition [3] was -1.29%.
With `CCc1c(C)nc(-n2nc(C)cc2NC(=O)C(CC)c2ccccc2)[nH]c1=O` (centres undefined) the inhibition [1] was 18.6%, the inhibition [2] was 7.02% and the inhibition [3] was -2.05%.
`Cc1[nH]c(C)c(-c2ccc(-c3ccc(OC(F)(F)F)cc3)nc2)c(=O)c1Br` gave an inhibition [1] of 9.71%, an inhibition [2] of 8.43% and an inhibition [3] of 8.85%.
`Clc1ccc(OCCC2CCN(CCCCCCCN3CCC(CCOc4ccc(Cl)c(Cl)c4)CC3)CC2)cc1Cl` gave an inhibition [1] of 9.59%, an inhibition [2] of 11.4% and an inhibition [3] of 3.47%.
`OC1CCCN(Cc2ccc(-c3ccc(-c4nc5cc(F)ccc5[nH]4)s3)cc2)C1` (centres undefined) showed an inhibition [1] of 3.05%, an inhibition [2] of 2.51% and an inhibition [3] of 1.76%.
Work on `CC(C)COc1ccc(C(O)C(CN2CCCCC2)c2ccccc2)cc1` (centres undefined) yielded an inhibition [1] of 5.44%, an inhibition [2] of 1.93% and an inhibition [3] of 3.27%.
In the case of `Nc1cccc(CNCc2cccc(-c3ccc(-c4nc5cc(C(F)(F)F)ccc5[nH]4)cc3)c2)c1`, the inhibition [1] is reported as 4.8%, the inhibition [2] is reported as 6.83% and the inhibition [3] is reported as 3.77%.
